High-throughput results deposited in PubChem BioAssay by National Center for Advancing Translational Sciences (NCATS).
Pf growth 48h: Primary qHTS for delayed death inhibitors of the malarial parasite plastid, 48 hour incubation. 310,000 compounds, 5.9% hits. Potency, µM (top dose mostly 28.7 µM), for the others: at the highest dose activity change, negative = inhibition, actives largely listed as inhibitors. AID 504832, 2011. P. falciparum luciferase growth in erythrocytes, 48 h; further: potency means the concentration at half of the fitted maximal effect; on the % scale 0 is the no-effect control and ±100 the full control effect
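Luminescence readout; reporter = integrated firefly luciferase in P. falciparum. RBC culture at 2% hematocrit, 0.1% parasitemia final, 37 C/5% CO2; decreased signal taken as growth inhibition.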
HCMV inh: qHTS Assay for inhibitors of the human cytomegalovirus (HCMV) | 410,000 compounds, 4.5% hits | activity change, negative = inhibition, % at 57.5 µM | AID 1259415, 2018 | HFF cells, HCMV-luciferase reporter, 72 h; stronger effect = lower value; in the data active means activity change below about -60%; inconclusive means no clear call, values can overlap the other calls; inactive means above about -39%; further: on the % scale 0 is the no-effect control and ±100 the full control effect
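Human foreskin fibroblasts infected with luciferase-reporter HCMV at MOI 1 PFU/cell, compounds at two doses. Luciferase measured 72 h post infection; normalized to buffer-only basal and Salinomycin (10uM) controls.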
Shiga toxin inh: A qHTS for Small Molecule Inhibitors of Shiga Toxin; Vero cells, Shiga toxin protein synthesis inhibition reporter; inhibition, % at 38.7 µM; 290,000 compounds, 9.2% hits; AID 2315, 2010; in the data active means inhibition mostly above about 28%, no sharp cut-off; inactive means mostly below about 43%; further: 0% is about no effect
Cycloheximide cs: Cycloheximide Counterscreen for Small Molecule Inhibitors of Shiga Toxin | cell reporter, cycloheximide protein synthesis inhibition counterscreen | max response, % | 300,000 compounds, 12% hits | AID 2314, 2010; in the data active means max response mostly above about 13%, no sharp cut-off; inactive means mostly below about 14%; further: read at 38.3 µM for the half of the compounds with a filed dose; 0% is about no effect
Pf growth 96h: Primary qHTS for delayed death inhibitors of the malarial parasite plastid, 96 hour incubation. AID 504834, 2011. P. falciparum luciferase reporter growth, 96 h. Potency, µM (titrated, usually from 28.7 µM), for inactives: top-dose activity change, negative = inhibition, actives largely listed as inhibitors. 320,000 compounds, 6.9% hits; further: potency means the concentration at half of the fitted maximal effect; on the % scale 0 is the no-effect control and ±100 the full control effect
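Delayed-death screen, second-generation endpoint: infected erythrocytes, 2% hematocrit, 0.05% parasitemia final; 96 hours at 37 C, 5% CO2; luciferase detection reagent; luminescence decrease equals reduced growth.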
The depositor's hits bear a star; i = inactive; ? = inconclusive; . = not tested or not shown; + = active, no number; ! = not active in a repeat; [ ] = remark or other dose. Shown are actives, neighbours in structure and some others; about 20% of the full set was active somewhere. Unless noted, the call rests on the fitted dose curve; in most records, active means well fitted inhibition curve with a large enough effect; inconclusive means small, poorly fitted or top-dose-only effect, or another doubt; inactive means no such curve, though single readings can be large or run the other way.

SMILES | Pf growth 48h | HCMV inh | Shiga toxin inh | Cycloheximide cs | Pf growth 96h
CC1CC(C)CN(CCCNC(=O)c2ccc3c(c2)N(Cc2ccccc2)C(=O)c2ccccc2S3=O)C1 (stereo not given) | ? | ? | -21.5 | -14.1 | 52.9%
COc1ccc(/C=C(\C#N)C(=O)OCC(=O)Nc2ccc(-c3nc4ccc(C)cc4s3)cc2)cc1 | 91.3% | 11.2 | 122.9* | 27.9* | 168.1%
COc1ccc2nc(NC(=S)NC(=O)c3ccco3)sc2c1 | 231.7% | 0.3 | 126.9* | 33.5* | -28.8%
CCOc1cc(C(=O)OCC(=O)c2cc(C)n(CC3CCCO3)c2C)ccc1OCC(=O)N1CCOCC1 (stereo not given) | 18.1% | 10.7 | 53.2* | 31.6* | 0.0%
O=C(CN1C(=O)NC2(CCCCCC2)C1=O)c1ccc(Cl)s1 | ? | -22.1 | . | . | 1.5%
COc1ccc(O[C@H]2C=C[C@@H](c3ccccc3)O[C@@H]2CO/N=C(\C)CCN2CCc3nc(-c4ccccc4)c(-c4ccccc4)cc3C2)cc1 | 10.4µM* | . | -18.4 | -3.4 | ?
Cc1cc(C)n2nc(C(=O)NC(c3ccccc3)c3ccccc3)nc2n1 | -0.2% | -74.1* | -7.9 | -1.3 | 10.2%
CN(C)c1ccc(/C=N/NC(=O)c2ccccn2)cc1 | -43.0% | 106.2 | 15.0 | 22.8* | 31.0%
COc1ccc(-c2nc(CSc3nnc(C)n4c3cc3occc34)c(C)o2)cc1OC | . | -34.4 | . | . | .
CCOc1ccccc1NC(=O)c1sc2nc(-c3ccc(OC)cc3)ccc2c1N | . | -94.9* | . | . | .
CCOc1cc(CNc2ccc(CNc3ncn[nH]3)cc2)ccc1OCc1ccccc1 | ? | -0.6 | -3.5 | -2.9 | 13.1µM*
COc1ccccc1NC(=O)NNC(=O)c1cc2ccccc2cc1O | 19.5% | 27.0 | 101.1* | 26.1* | 47.8%
CNc1cc([N+](=O)[O-])ccc1OCc1ccccc1 | 21.9% | 47.8 | 89.5* | 27.2* | 24.5%
COc1ccccc1NC(=O)N1CC(=O)N2[C@H](C1)[C@@H](c1ccc(Br)cc1)[C@@H]2CO | . | 7.0 | . | . | .
C=C(C)COc1ccc2c(C)c(C)c(=O)oc2c1OCC(=C)C | 11.7µM* | ? | -22.8 | 8.3 | 3.6%
O=C(NNC1OC(CO)C(O)C(O)C1O)c1cccnc1 (stereo not given) | 27.8% | -61.6* | 49.7* | 18.7* | ?
O=C(NCc1ccco1)C1CCN(C(=O)c2cc3sccc3n2Cc2ccc(F)cc2)CC1 | 1.85µM* | -7.4 | 5.6 | 6.8 | 6.2%
CCN(CC)CCCNC(=O)c1ccc2nc(N3CCCCC3)sc2c1 | . | 63.7 | . | . | .
COc1cccc(-c2nnc(SCC(=O)N(C)c3ccccc3)o2)c1 | . | 24.4 | . | . | .
COc1ccc(/C=N/Nc2cn[nH]c(=O)c2Cl)cc1 | i | 148.5 | 59.6 | 29.0* | 18.8%
CC(C)(C)n1nnnc1C(c1cccc(C#N)c1)N1CCC(Cc2ccccc2)CC1 (stereo not given) | 2.62µM* | 27.9 | 9.0 | -2.4 | .
COc1ccc(-c2nc(C(=O)Nc3cccc(C(C)=O)c3)nn2-c2ccccc2Cl)cc1 | . | -3.4 | . | . | .
Cc1ccc2nc(COc3cccc(NC(=O)COc4ccc(F)cc4)c3)cc(=O)n2c1 | . | 23.1 | . | . | .
COC(=O)c1ccc(/C=C/C(=O)c2ccc(OC)cc2)cc1 | 10.5% | 84.6 | 53.9 | 25.5* | -19.8%
O=C(NNC(=S)Nc1ccc(Cl)cc1)c1ccccc1 | 31.4% | 40.4 | 56.9* | 27.1* | 16.6%
SMILES | Pf growth 48h | HCMV inh | Shiga toxin inh | Cycloheximide cs | Pf growth 96h
COc1cccc(N2CCN(C(=O)c3cnc4c(C)cccn4c3=O)CC2)c1 | . | 19.1 | . | . | .
Cc1cc(C)c(S(=O)(=O)Nc2ncn[nH]2)cc1C | -3.9% | 62.6 | -2.0 | -2.0 | -29.7%
COc1ccc(C(=O)c2ccc(Br)cc2)c2ccccc12 | 5.1% | -5.4 | -31.0 | 1.4 | 22.6%
O=C(NCC1CC1)C1(S(=O)(=O)c2ccccc2)CC=CC1 | -0.1% | -23.2 | -5.3 | -0.8 | 0.3%
COc1ccc2c(C)cc(SCC(=O)Nc3nsc(-c4ccc(C)cc4)n3)nc2c1 | 41.5% | 23.5 | -16.3 | -3.0 | 88.5%
Cc1nn2c([nH]c(=O)c3ccccc32)c1C=O | ? | ? | -8.9 | -2.7 | 11.7µM*
Cc1ccc(S(=O)(=O)N(C)C[C@H]2Oc3cc(C#Cc4ccccc4)ccc3S(=O)(=O)N([C@H](C)CO)C[C@@H]2C)cc1 | . | -28.0 | . | . | .
CCOc1ccc(S(=O)(=O)N2CCCCC2)cc1NC(=O)C1CCC1 | 0.9% | -3.7 | . | . | 0.0%
O=C(NCC1CCCO1)c1cccc(Oc2ccc([N+](=O)[O-])cc2Cl)c1 (stereo not given) | 4.3% | ? | -8.9 | 3.6 | 20.0%
CCc1ccc(N=C2NC(=O)CS2)cc1 | ? | -7.6 | . | -2.9 | 9.28µM*
CCOC(=O)CSc1nc2ccccc2c(=O)[nH]1 | 20.4% | 96.5 | -4.8 | -1.2 | 12.1%
Cc1ccc(OCc2ccc(-c3ccccc3)cc2)c([N+](=O)[O-])n1 | 32.1% | -82.9* | 29.2 | 25.1* | 18.8%
CC1CCc2sc(C(=O)NC3CCN(Cc4ccccc4)CC3)cc2C1 (stereo not given) | 8.28µM* | ? | . | . | 6.57µM*
O=C(O)/C=C/C(=O)NCCc1cccc(Cl)c1 | 38.8% | ? | 10.8 | -1.9 | 16.1%
N/C(=N\OC(=O)Cc1ccc(Cl)cc1)c1cccnc1 | 39.7% | -12.1 | -23.1 | 15.2* | 67.7%
CC(C)CNC(=O)c1ccc(NC(=O)c2ccccc2[N+](=O)[O-])cc1 | -22.1% | 43.4 | -5.7 | -3.6 | 2.2%
COC(=O)c1ccc(CSc2nnc(-c3ccncc3)o2)o1 | 20.1% | 13.9 | 10.3 | -0.6 | .
COc1ccccc1CN1C(=O)C(Cc2ccccc2)ON=C1c1ncccc1C (stereo not given) | . | -38.8 | . | . | .
Cn1c(C(=O)O)c(CC(=O)NCc2cccnc2)c2ccccc21 | -20.0% | 42.1 | -6.2 | -5.3 | -0.2%
CCOC(=O)c1[nH]c(CN2CCN(c3ccc(OC)cc3)CC2)c(C(=O)OCC)c1C | 9.28µM* | -15.2 | 4.6 | -1.6 | 6.57µM*
CC1=C(C(=O)Nc2cccnc2)C(c2ccc(Cl)cc2)n2nc(SCc3ccccc3)nc2N1 (stereo not given) | . | 4.5 | . | . | .
C#CCSC1=C(C#N)C(c2cccs2)C(C(=O)OCC)=C(C)N1 (stereo not given) | 10.4µM* | 2.7 | 35.1 | 24.4* | 2.8%
C=CCNC(=S)NC(=O)c1csc([N+](=O)[O-])c1 | 9.0% | -28.3 | 4.0 | 1.2 | ?
Cc1ccc(CCNC(=O)c2ccc3c(c2)N(Cc2cccc(Cl)c2)C(=O)c2ccccc2S3(=O)=O)cc1 | . | -38.1 | . | . | .
C/C(=N\NC(=O)c1ccc2c(c1)OCO2)c1ccc(NS(C)(=O)=O)cc1 | . | 48.5 | . | . | .
CCOn1c(=O)c(-c2cc(OC)ccc2OC)[n+]([O-])c2ccccc21 | -54.3% | 5.6 | -5.0 | -2.5 | ?
CC(=O)N1CCc2cc(S(=O)(=O)C(C)CC(=O)Nc3ccc(OC(F)(F)F)cc3)ccc21 (stereo not given) | 0.3% | -32.5 | 16.0 | 29.0* | -15.3%
